Results taken from PubChem BioAssay (NCI).
The panel holds about 79,000 compounds, 15% with a hit somewhere; the sample as a whole holds those more often. Unmarked numbers belong to inactive results. Calls of active or inactive are those of the source. No stated cut-off is given here; in the data, active means growth inhibition above about 70%; inactive means the rest.

Test: NCI Yeast Anticancer Drug Screen. Data for the mgt1 strain (AID 153)
Conditions: S. cerevisiae mgt1 mutant growth inhibition, stronger effect = higher value
Method: Growth inhibition of yeast strains with defined genetic alterations is measured as a screen for potential anti-cancer activity. Selected strains with alterations in DNA damage repair or cell cycle control were exposed to compounds and growth inhibition was measured relative to vehicle treated controls. The strain used in this assay is mgt1

Structure (SMILES) | growth inhibition (at 1.2 µM) [%] | growth inhibition (at 3.7 µM) [%] | growth inhibition (at 11.0 µM) [%] | growth inhibition (at 33.0 µM) | growth inhibition (at 100.0 µM)
CC1CN(/N=C\c2ccc([N+](=O)[O-])o2)C(=O)O1 (stereo not given) | -1 | -1 | -1 | -1% | 9%
Fc1ccc(Nc2ccc3ccccc3c2)cc1 | -2 | -1 | -2 | 54% | 94% (active)
Cc1cc(C)c(S(=O)(=O)c2ccc(Cl)cc2)c(C)c1 | -7 | -8 | -14 | -13% | -3%
CN(C)CC(CN(C)C)C(=O)/C=C/c1ccc(Cl)cc1Cl | -2 | -2 | 3 | 99% (active) | 98% (active)
Oc1ccc(N=Nc2ccc(Cl)cc2)cc1 | -3 | 4 | 61 | 99% (active) | 99% (active)
CCCCCCCCCCCCOCCOCCOCC(N)=O | 9 | -8 | -10 | 97% (active) | 96% (active)
Cc1c2cc[n+](CCO)cc2c(C)c2c1[nH]c1ccc(O)cc12 | 22 | 26 | 28 | 35% | 45%
NC(=O)NC1C(c2ccccc2)=C1c1ccccc1 | 0 | -2 | 0 | -3% | 19%
